Whole data set: some 9,900 sequences, median “r (bound/input frequency ratio)” near 0.7, cut for the highest 2% near 6.5. The full list was thinned out, with the highest values kept by preference.

The labels stand for the following.
B1: ENSMUSG00000028439.39|Fam219a|34:40 (ssRNA)
RNA: GGGAGUUCUACAGUCCGACGAUCGCUUCGAUAUCCGCAUGCUACAUUGCUUCCUCCUAUGGUAGGACGUGUACCUCACACACAUCAAGGAGCCGGAGAAACCAAAACCGGGUCUGUCUCCAGCCCCGGGGCUGAGGAGGGGUGGGCACUGUUUGUUCGGUUACUUGGGGGGAACCACACCCAAGCACCCUGCCACCUCUCCUAUAGCUGCAGUCAGGGGGGCAGCACUGAAGGCCAGGAGGCCAAAUGUAAGCGUUGGGUGAAGGGAUCACAGGGCCGGAAGGUUGGCCCCAGCCAGUGAAGCCUCUUGCGGUCGCACUAGUGUGGAAUUCUCGGGUGUCAAGG
B2: ENSMUSG00000043670.69|Diras1|133:138 (ssRNA)
RNA: GGGAGUUCUACAGUCCGACGAUCGCUUCGAUAUCCGCAUGCUACCAUUCUAUCUGCACCCCACAACCACACACUGGAGGUUUGAUCCCUGUGGAUCUGAAAACAGGGACCUGGCUAAGGAACUGCUCAUCCCAGUCAGGCCCAGAGAGGUUACCUUGCCUCUCCAUCUCUGUCCCACACACCCCAGCCAUGCCCACUGUCCCUGUCCCUCACAUUCUAUCACUGUGACCUCUGGGGAGUGCCCAUUGACCUCAUCUUCCUUCACUAAUAUCUUAUUUCUUUCACCUGAUCCUGUCCUUUCCCCCUCUUGCGGUCGCACUAGUGUGGAAUUCUCGGGUGUCAAGG
B3: ENSMUSG00000028439.112|Fam219a (ssRNA)
RNA: GGGAGUUCUACAGUCCGACGAUCGCUUCGAUAUCCGCAUGCUACAAAGGGAUACUGUCUCUCCAUUAGAUAACUCCUUCCACUGUCUCCCUCCCCCGCUUUCUUACUUUCUGAGGGUUGGGAAGGUAAGAUGGGCCUUAGAGAGAAGCCAGGUUUGGGGAUGGUAUGACCUGUUCUCACCGGUCUCUAACCAGUGCAUCUGUCUCUCUGCCUCAUCCCCACACCGCCCUGCCACCCCCAGUCUUCUGUCUAUUGGUUCCAGGCUGGAAGCAAGAGAUAAGGCUGGCCUCCUGUGCCCCAUUGCCUCUUGCGGUCGCACUAGUGUGGAAUUCUCGGGUGUCAAGG
B4: ENSMUSG00000032194.3|Kank2 (ssRNA)
RNA: GGGAGUUCUACAGUCCGACGAUCGCUUCGAUAUCCGCAUGCUAUCAGACUACGAGAGUCCGGCUUCGUCUUCAGCCGAGGAGUGAAUACAGGGAGGAGCCAGUGAGUCCCCCAGGACCCACCAGCCACAAGCCACGCAUCAAACCGUCCCUCCUCCAUCCCUCUGUCCCAUUCUGCCUCGGCAUUCCUCAGCCCCUGAACUUCCCUGAGGGAGCCCUGACAUCUACCAGGCUCAAGCUCCUGGAAGCCUUUCCCAGCACCCUGGGUUCAAAGCCAGAAAGCCAAGCUACAUUCUCCUCCCAGUCUCUUGCGGUCGCACUAGUGUGGAAUUCUCGGGUGUCAAGG
B5: ENSMUSG00000031028.174|Tub|17:22 (ssRNA)
RNA: GGGAGUUCUACAGUCCGACGAUCGCUUCGAUAUCCGCAUGCUAAGAGGUAGCGGACCUCACACACGUUCACCAACAGCAAUGCUGAUCCCUGAGUAUAGGGCACAUGUCUCUUGGUUACCUCACUGGUUAAUGGCAGAGUUGAGAACCUCAAAUUCUUUUGUUCCUACUGUUGCCCAGAAACUAGACUCUCUGACCUGCUAGGGUCUAUUCUGCAUGUCCUUUCUCUUCCCAGUUCCAGAGAUGAAACCCCUCCGAGUUAAUGUAUAAGGUUGGAAACCUUUCAGUAGGGAAUCAGGCAGUUCCUCUUGCGGUCGCACUAGUGUGGAAUUCUCGGGUGUCAAGG
B6: ENSMUSG00000029028.255|Lrrc47 (ssRNA)
RNA: GGGAGUUCUACAGUCCGACGAUCGCUUCGAUAUCCGCAUGCUAGCUCACAGGUCCCUUUGAGUGGCUGUGGCAAGUACUCACCUACUAAGUGUUUAGGGUGGAGCUAUCCUGUGCUCACCCUGUCUCCCCCCAGUUCCUGCUGUUCCCUCCAGCCCAGCCCAGCCCAGGUGUGAGAUUCAUUGAGAUUUUUGAAACUGUUUUUACAGAUUCAAGCAGAACGCCUCUUUGUUCUAAUAAAAACCCUUGGUAACGACAUCUCUGCAUCAGCAGCCUUAGCACAUGCGUCUCCCAGGACAGUGUUGCUCUUGCGGUCGCACUAGUGUGGAAUUCUCGGGUGUCAAGG
B7: ENSMUSG00000029636.271|Wasf3|45:50 (ssRNA)
RNA: GGGAGUUCUACAGUCCGACGAUCGCUUCGAUAUCCGCAUGCUAAGUGAAAGCCCAUGUGCAAGCCCCUCCCUACGCCCUGCUUUGGCCACACACUGAGUGCUCUGUGCUGCGCCAUGGCCAUCCUGGAGCCUGCGCACACGUGGCCGCUGCUGUGACUCGCUGUCCUUGGUAAUUGGUGAGAGGCUUUUUCUUUCUUUCUCAGUUCUGCUUUUCCACACUGAGACCCACCAUGUUGACAUCAUCCUCGCGACGUUGACAUUUGAGCCUUUUGUUCUGUCUCCCAUGUGCCCUGUAGAACCCAGCUCUUGCGGUCGCACUAGUGUGGAAUUCUCGGGUGUCAAGG
B8: ENSMUSG00000022095.271|Fam160b2|19:39;86:90;222:227 (ssRNA)
RNA: GGGAGUUCUACAGUCCGACGAUCGCUUCGAUAUCCGCAUGCUAAGCUAUGAAUGAAUGUGACACACACACACACACACACACAGAGAGAGAGAGAGAGAGAGAGAGCUGUGAGUACACAUGGGUGCUGCACACGGACAGGAGCAGAUCUUGGUGGAGUGGGUCUACACUUGAGAUUUGUACUCGUUUGAGAGGCUGGGCAAUACUCAAUGCACUUUGGCAUUUGCAUGGUGUCUUCACAACAGCACAGCAAUAAACAUUGUGAUACACACGACAUGCUGACUCUCCCCAGUCUGCUUUUCUUUCUCUUGCGGUCGCACUAGUGUGGAAUUCUCGGGUGUCAAGG
B9: ENSMUSG00000022095.270|Fam160b2 (ssRNA)
RNA: GGGAGUUCUACAGUCCGACGAUCGCUUCGAUAUCCGCAUGCUAAGAGCGAGCUAUGAAUGAAUGUGAGUGUGUGUGUGUGUGUGUGUGAGAGAGAGAGAGAGAGAGAGAGAGCUGUGAGUACACAUGGGUGCUGGUGUGGGACAGGAGCAGAUCUUGGUGGAGUGGGUCUACACUUGAGAUUUGUACUCGUUUGAGAGGCUGGGCAAUACUCAAUGCACUUUGGCAUUUGCAUGGUGUCUUCACAACAGCACAGCAAUAAACAUUGUGAUUGUGUGGACAUGCUGACUCUCCCCAGUCUGCUUCUCUUGCGGUCGCACUAGUGUGGAAUUCUCGGGUGUCAAGG

TDP-43, sequence (Q13148 whole entry): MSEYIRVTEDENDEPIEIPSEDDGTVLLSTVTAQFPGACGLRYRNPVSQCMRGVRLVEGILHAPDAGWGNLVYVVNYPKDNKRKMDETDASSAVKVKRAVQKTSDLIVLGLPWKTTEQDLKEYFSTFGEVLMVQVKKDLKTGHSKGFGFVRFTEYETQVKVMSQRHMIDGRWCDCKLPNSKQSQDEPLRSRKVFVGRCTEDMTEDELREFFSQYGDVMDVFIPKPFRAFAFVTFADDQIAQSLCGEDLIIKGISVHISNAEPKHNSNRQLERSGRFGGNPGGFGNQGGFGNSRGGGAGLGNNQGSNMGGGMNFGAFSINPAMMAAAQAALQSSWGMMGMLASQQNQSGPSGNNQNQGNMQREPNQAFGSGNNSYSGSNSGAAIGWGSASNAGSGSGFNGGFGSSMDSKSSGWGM

This assay concerns the target TDP-43 (Homo sapiens, UniProt Q13148 1-414). Put plainly: RNA Bind-n-Seq with designed 260-mer pool; 25 mM Tris-HCl, 150 mM KCl, 3 mM MgCl2, BSA (printed 500 mg/mL), 20 units/mL SUPERase IN; pH not stated; 500 nM RNA pool, 1 h, 4 C; TDP-43 5, 50, 500 nM; high values mean tight binding. Conditions: protein: recombinant; tags: SBP (GST cleaved off with PreScission; pGEX-GST-SBP). Summed up: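 Duplicate measurements used two independent batches of recombinant SBP-tagged TDP-43, which was captured on streptavidin beads at 5, 50 or 500 nM. The beads were incubated with 500 nM of an in vitro-transcribed 260-nt 3′ UTR oligo pool for 1 h at 4 °C in 25 mM Tris-HCl, 150 mM KCl, 3 mM MgCl2, BSA and SUPERase IN. After washing, biotin elution, reverse transcription, PCR amplification and sequencing, binding was expressed as R: each oligo's normalized read abundance in the bound sample over its abundance in input.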
As to B1, the binding signal is 1.29 R (bound/input frequency ratio). The result for B2 reads 2.03 R (bound/input frequency ratio). The result for B3 reads 0.71 R (bound/input frequency ratio); that for B4, 1.4 R (bound/input frequency ratio). The result for B5 reads 0.553 R (bound/input frequency ratio); that for B6, 0.69 R (bound/input frequency ratio); that for B7, 0.821 R (bound/input frequency ratio). Take B8: the binding signal was 4.21 R (bound/input frequency ratio). Regarding B9, the binding signal is 7.19 R (bound/input frequency ratio).

The values are drawn from article PMC12864922, “TDP-43 directly inhibits mRNA accumulation in neurites through modulation of mRNA stability”.
